# Results from ChEMBL document CHEMBL4888484, “Replenishing the malaria drug discovery pipeline: Screening and hit evaluation of the MMV Hit Generation Library 1 (HGL1) against asexual blood stage Plasmodium falciparum ,using a nano luciferase reporter read-out” (2022).
# About 410 (8.5%) of roughly 4,800 compounds showed an effect of 50% or more. The sample holds strong results, similar compounds and a random draw of the others, so the mix is not that of the screen.
# Tested on: Plasmodium falciparum
# Assay: Confirmatory screen in NF54 pLDH assay, in single point, at 2uM, 72h
# Assay type: functional, Erythrocyte
# Settings: timepoint 72 hour
row,SMILES,% Inhibition
1,O=C(Cn1cnc2nc(N3CCCCC3)sc2c1=O)Nc1cc(Cl)cc(Cl)c1,1%
2,CCOc1cc(CNCCCn2ccnc2)ccc1OCc1ccccc1,23%
3,COc1ccc(OCc2nc3cc4c(cc3cc2C(=O)O)OCO4)cc1,5%
4,Cc1cc(C)cc(-c2cc3nc(C)cc(N4CCC(C(=O)Nc5ccc(C)c(Cl)c5)CC4)n3n2)c1,-12%
5,C[C@H](C(=O)NCC1CCN(Cc2ccccc2F)CC1)C1CCOCC1,3%
6,O=C(CN1N=C(C(=O)Nc2ccccc2)CCC1=O)Nc1ccc(OC(F)(F)F)cc1,-8%
7,Cn1cc(CN2CCC(C(=O)NCCCN3CCCCC3)CC2)c2cc(Cl)ccc21,-8%
8,Cc1cccc(NC(=O)Nc2cc(F)c3[nH]c(=O)ccc3c2)c1,-7%
9,O=C(C1CCC1)N1CCC[C@H]1c1nc(C2CCOCC2)no1,12%
10,CC1CCC2(CC1)N=C(c1ccccc1)C(=O)N2CC(=O)N[C@H]1CCc2ccccc21 (stereo not given in full),-4%
11,COc1ccc(C(=O)n2nc(Nc3ccccc3Cl)cc2Nc2ccccc2Cl)cc1,12%
12,COc1ccc(CC(=O)Nc2cc(C)n(-c3cccc(Cl)c3)n2)cc1,93%
13,COc1cccc2c(N3CC[C@]4(CNC(=O)C4)C3)nccc12,2%
14,COc1c2c(cc3c1[C@@H](C#CCOc1ccccc1)[N+](C)(C)CC3)OCO2,68%
15,Cc1nnc(CNC(=O)Nc2cccc3c4c(oc23)CCCC4)o1,72%
16,CNc1nccc(OCc2ccccc2)n1,9%
17,C[C@H](OC1CCCCCC1)C(=O)Nc1nc(C(N)=O)cs1,-11%
18,O=C(N[C@@H](N1CCCCCC1)C(Cl)(Cl)Cl)c1cccc(Cl)c1,-20%
19,O=C(NC1CCCCCC1)c1cn(CC2(O)CCN(Cc3ccccc3)CC2)nn1,15%
20,CC(C)Cc1nsc(N2CCOC3CCN(C)CC32)n1 (stereo not given),11%
21,CCNC(=O)C(=O)NCc1ccc(OC)cc1,-20%
22,O=C1CCC(C(=O)N2CCC[C@H]2c2ccncc2)=NN1c1ccccc1,-11%
23,COc1cc(CC2CN(C(=O)c3cscn3)C2)cc(OC)c1,3%
24,Cc1cc(CN(C)Cc2nccn2C)ccc1N1CCCCC1,1%
25,Cc1cc(C(=O)Nc2cc(C)nn2C)nc(N(C)C)n1,8%
26,Cc1nnc(CC(=O)NC2CC(OCc3ccccc3)C2(C)C)o1 (stereo not given),8%
27,COc1cc(N2CCn3c(nc4ccccc43)C2)ccc1NC(=O)c1ccc(C)cc1,-23%
28,CNCCc1c(-c2ccccc2)[nH]n(-c2ccccc2)c1=O,69%
29,COc1ccc(Nc2nnc(-c3ccc(NC(=O)C(=O)NCCCn4ccnc4)cc3)s2)cc1,76%
30,CC(C)(C)OC(=O)Nc1cccc(N)n1,8%
